In PubChem BioAssay:
The source made the active and inactive calls.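 The calls were made as follows, unless noted: active = inhibition above 20% together with a positive visual image hit; inconclusive = visual image hit but inhibition not above 20%; inactive = no visual image hit.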

What was measured:
[1] = inhibitors of TNFa-induced NFkB p65 translocation, primary screen, imaging, HUVEC, MLSMR starter and 10KST1 sets (AID 438); conditions: HUVEC TNFa-induced p65 nuclear translocation; cell count: measured here: nuclei count (cytotoxicity indicator), at 2.08 µM; inhibition: at 2 µM, stronger effect = higher value, 0% TNFa-plus-vehicle, 100% no-TNFa wells;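 also: compound added about 3h40 before a 20 min TNFalpha stimulation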;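 as to inhibition: signal is the nuclear over cytoplasmic p65 intensity ratio per well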
[2] = reduction of polyQ htt aggregates in cells – imaging, exon1htt(103Q)mCFP cells, high-content imaging, primary screen (AID 483;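 active = visual image review flags a hit and inhibition of aggregation exceeds 20%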;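 also: compound exposure lasted 3 days before fixation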;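 as to nuclei count: percent of the per-plate median nuclei count of sample wells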); conditions: exon1htt(103Q)mCFP cell line, aggregate imaging, at 2 µM; inhibition of aggregation: stronger effect = higher value; nuclei count: measured here: cell count, toxicity
[3] = endothelial E-selectin expression blockers – imaging, HUVEC, immunofluorescence, MLSMR starter and 10KST1 sets, primary screen (AID 487;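 active = visually confirmed hit in the image check and inhibition above 20%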;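 as to inhibition: signal is fraction of cell area covered by stained E-selectin grains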;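 as to nuclei count: 100% = median nuclei count of all wells on the same plate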); conditions: HUVEC TNFalpha-induced E-selectin immunofluorescence imaging, at 2 µM; inhibition: stronger effect = higher value; nuclei count: measured here: cell number, toxicity
[4] = target: Voltage-gated potassium channel subunit beta-2 (Rattus norvegicus) (UniProt P62483); assay: inhibitors of rat Kvbeta2 reductase activity – biochemical, NADPH fluorescence, primary screen (AID 622;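 active = fluorescence slope higher than the sample average by over 3 SD, cut at about -0.22 in these data, passing the limit was not always enough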;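 also: slope of raw intensity against log time taken from 70 to 1610 s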); conditions: recombinant KvBeta, 4-cyanobenzaldehyde reduction, at 10 µM, stronger effect = higher value
[5] = target: Voltage-gated potassium channel subunit beta-2 (Rattus norvegicus) (UniProt P62483); assay: enhancers of rat Kvbeta2 NADPH turnover – biochemical, NADPH fluorescence, primary screen (AID 623;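 active = NADPH fluorescence slope more negative than the mean of all samples by about 3 SD, 99.7% confidence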;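 also: fluorescence intensity change per second fitted from 20 to 320 s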); conditions: Recombinant KvBeta, NADPH fluorescence decrease slope, 10 min; at 10 µM; stronger effect = lower value
[6] = target: Alpha-2C adrenergic receptor (Homo sapiens) (UniProt P18825); assay: compounds altering alpha2C-coupled GIRK flux – cell-based, HEK293 alpha2C/GIRK1/2, thallium flux, primary screen (AID 624;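 active = fluorescence slope after compound addition differing from the mean of all screened samples at 99.7% confidence, in either direction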;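 also: slope of fluorescence ratio to pre-addition baseline per second over 15 to 24 s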); conditions: thallium flux BTC fluorescence, at 10 µM, actives lie on both sides
[7] = blockers of RIG-like receptor reporter activation – cell-based, Sendai virus stimulus, luciferase, 10K MLSCN set, TLR/RLR signaling modifier project, primary screen (AID 602276;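 active = inhibition at or above 50% at 10 µM; inactive = inhibition below 50%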;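 also: firefly luciferase from ISG56 promoter only with Renilla not read in this screen; 0% = Sendai virus plus DMSO and 100% = medium plus DMSO without virus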); conditions: HEK293 RL24 IRF3 luciferase reporter, at 10 µM, stronger effect = higher value
[8] = TLR3 IRF3 reporter activation blockers – cell-based, poly I:C stimulus, luciferase, 10K MLSCN set, primary screen (AID 602277;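 active = inhibition of the reporter signal at or above 50%; inactive = inhibition below 50%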); conditions: HEK293-TLR3 RL24 IRF3 luciferase reporter, at 10 µM, stronger effect = higher value

Voltage-gated potassium channel subunit beta-2 (Rattus norvegicus), sequence (P62483 whole entry, looked up): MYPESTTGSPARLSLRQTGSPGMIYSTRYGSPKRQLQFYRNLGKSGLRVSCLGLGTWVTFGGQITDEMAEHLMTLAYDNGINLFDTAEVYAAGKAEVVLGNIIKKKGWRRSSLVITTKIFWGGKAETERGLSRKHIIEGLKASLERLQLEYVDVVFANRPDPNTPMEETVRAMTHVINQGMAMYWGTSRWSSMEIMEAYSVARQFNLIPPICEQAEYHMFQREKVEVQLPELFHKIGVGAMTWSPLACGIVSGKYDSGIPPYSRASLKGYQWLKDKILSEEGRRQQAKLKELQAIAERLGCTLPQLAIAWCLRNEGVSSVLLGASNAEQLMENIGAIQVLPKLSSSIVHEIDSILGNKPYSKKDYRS
Alpha-2C adrenergic receptor (Homo sapiens), sequence (P18825 whole entry, looked up): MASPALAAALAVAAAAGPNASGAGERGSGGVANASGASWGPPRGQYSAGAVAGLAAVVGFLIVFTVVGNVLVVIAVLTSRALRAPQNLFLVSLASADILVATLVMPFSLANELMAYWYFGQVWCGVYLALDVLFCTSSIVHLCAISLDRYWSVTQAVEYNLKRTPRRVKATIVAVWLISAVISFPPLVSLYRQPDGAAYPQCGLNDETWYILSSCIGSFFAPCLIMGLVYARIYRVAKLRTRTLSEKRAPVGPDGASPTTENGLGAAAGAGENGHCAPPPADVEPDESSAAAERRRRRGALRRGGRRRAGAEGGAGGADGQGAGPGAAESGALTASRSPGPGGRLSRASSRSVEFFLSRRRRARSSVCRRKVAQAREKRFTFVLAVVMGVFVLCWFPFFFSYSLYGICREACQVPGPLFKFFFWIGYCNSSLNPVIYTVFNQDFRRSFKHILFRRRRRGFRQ

SMILES | cell count [1] | inhibition [1] | inhibition of aggregation [2] | nuclei count [2] | inhibition [3] | nuclei count [3] | fluorescence slope [4] | NADPH fluorescence slope [5] | slope [6] | inhibition [7] | inhibition [8]
Cc1[nH]nc2c1C(=O)CC(C)(C)C2 | 416 | -4.9% (inactive) | -16.7% (inactive) | 118% | -24.4% (inactive) | 117% | -0.347 (inactive) | -1.7e-05 (inactive) | 0.0065 (inactive) | -3.34% (inactive) | 17.1% (inactive)
CCc1nnc(NC(=O)C2CCCN2S(=O)(=O)c2ccc(C)cc2)s1 (centres undefined) | 445 | -8.4% (inactive) | 24.1% (inactive) | 60.3% | 25.4% (inactive) | 123% | -0.41 (inactive) | 1.6e-05 (inactive) | 0.00581 (inactive) | 2.82% (inactive) | 15.9% (inactive)
CCOC(=O)C1(c2ccccc2)NC(c2ccc(N(C)C)cc2)C2C(=O)N(C)C(=O)C21 (centres undefined) | 450 | -4% (inactive) | 3.8% (inactive) | 116% | -87.1% (inactive) | 93.2% | -0.31 (inactive) | -6.3e-05 (inactive) | 0.00476 (inactive) | 14.4% (inactive) | 22.7% (inactive)
NCCCCCc1nnc(SC/C=C/c2ccccc2)o1 | 396 | -9.8% (inactive) | 3% (inactive) | 69.1% | 20.9% (inactive) | 94% | -0.488 (inactive) | -4.2e-05 (inactive) | 0.00602 (inactive) | 14.3% (inactive) | 12.7% (inactive)
O=C(Nc1cccc(-c2nnc(-c3ccccc3)o2)c1)C1CCCCC1 | 666 | -2.8% (inactive) | -15.1% (inactive) | 109% | -21.3% (inactive) | 116% | -0.589 (inactive) | -1.7e-05 (inactive) | 0.00531 (inactive) | -20.4% (inactive) | -62.4% (inactive)
Cc1ccc(-c2cc3nc4c(c(=O)n3[nH]2)CCCC4)cc1 | 663 | -11% (inactive) | -8.5% (inactive) | 73.1% | -69.9% (inactive) | 119% | -0.454 (inactive) | 1.7e-05 (inactive) | 0.00436 (inactive) | -9.26% (inactive) | -48.6% (inactive)
O=C(CCS(=O)(=O)c1cccc2nonc12)Nc1cccc2c1CCCC2 | 500 | -1.9% (inactive) | -20.7% (inactive) | 109% | -14% (inactive) | 114% | -0.547 (inactive) | 1.6e-05 (inactive) | 0.00573 (inactive) | -1.97% (inactive) | 5.02% (inactive)
Cn1c(=O)c2c(nc(CN3CCN(Cc4ccccc4)CC3)n2Cc2cccc(Cl)c2)n(C)c1=O | 488 | -13.1% (inactive) | 6.5% (inactive) | 100% | 10.1% (inactive) | 98% | -0.562 (inactive) | -5.1e-05 (inactive) | 0.00606 (inactive) | 15.9% (inactive) | 48.7% (inactive)
COc1ccccc1N1CCN(C(=O)C(Cc2ccccc2)NC(=O)C2CCCCC2)CC1 (centres undefined) | 370 | -0.9% (inactive) | 11.3% (inactive) | 65.4% | -114% (inactive) | 96.1% | -0.428 (inactive) | -0.000112 (inactive) | 0.00516 (inactive) | 0.074% (inactive) | 17.7% (inactive)
COc1ccc(S(=O)(=O)Nc2ccc3c(c2)OCO3)cc1Cl | 625 | 7% (inactive) | -18.4% (inactive) | 101% | -9.8% (inactive) | 101% | -0.392 (inactive) | -6.9e-05 (inactive) | 0.00299 (inactive) | 10.6% (inactive) | 12.9% (inactive)
CCOC(=O)N1CCN(C(=O)COc2ccc(S(=O)(=O)NC(C)C)cc2)CC1 | 623 | 6.2% (inactive) | -5.3% (inactive) | 110% | 11.5% (inactive) | 115% | -0.548 (inactive) | -3.6e-05 (inactive) | 0.00507 (inactive) | 10.8% (inactive) | 24.1% (inactive)
CCOC(=O)c1sc(NC(=O)CSc2n[nH]c(-c3ccccc3)n2)c(C#N)c1C | 634 | -4.4% (inactive) | -7.1% (inactive) | 94% | 106% (active) | 122% | -0.393 (inactive) | 2.8e-05 (inactive) | 0.00567 (inactive) | 7.86% (inactive) | -25.2% (inactive)
Cc1ccc(CSC2=NCCN2C(=O)C2CC2)cc1 | 221 | -0.8% (inactive) | 7.2% (inactive) | 100% | -26.8% (inactive) | 107% | -0.604 (inactive) | -2e-05 (inactive) | 0.00584 (inactive) | 11% (inactive) | 11.8% (inactive)
CCC(C)(NC(=O)CNC(C)=O)C(=O)NC1CCCCC1 (centres undefined) | 610 | -15.7% (inactive) | -1.1% (inactive) | 122% | -24.9% (inactive) | 116% | -0.472 (inactive) | -0.000295 (inactive) | 0.00509 (inactive) | -6.71% (inactive) | -2.23% (inactive)
